An excerpt weighted towards active compounds, which were near 8.1% of everything screened.
PINK1 modulator: changes PINK1 expression. PINK1 immunofluorescence, high-content cytometry, 24 h. Potency, µM (highest dose often 76.6 µM), for the others: at the top dose activation (PINK1 increase), most hits filed as activators. actives 0.2% (n = 410,000); active = well fitted activation curve with a large enough effect; inconclusive = small, poorly fitted or top-dose-only effect; cell line not stated here; also: % of control where 0% means no effect; nearly all actives have a fitted effect of over 65% in size
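Stable cell line, 250 cells/well, 12 h attachment; compounds pinned at 5 concentrations, 24 h; CCCP control. Fixed with nuclear dye, primary antibodies 12 h at 10 degrees C, secondary plus cell stain; laser-scanning cytometer read.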
Epigenetic derep: regulators of epigenetic silencing causing reporter derepression in mouse cells | murine LDR cells, GFP reporter derepression, 30 h | Potency, µM (highest dose often 53.9 µM), for inactives: top-dose GFP activation, actives largely listed as activators | actives 0.2% (n = 280,000); also: % of control where 0% means no effect; nearly all actives have a fitted effect of over 60% in size
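Murine LDR cells carrying a silenced, genomically integrated CMV-driven GFP reporter were exposed to compound for 30 hours at 37 C. After PBS washes, GFP-positive cells (20–120 um objects) were counted by laser-scanning microplate cytometry.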
RORgamma inh: blocks mouse ROR gamma transcriptional activity. Potency, µM (doses to about 53.6 µM), for the others: at the highest dose activity change, negative = inhibition, most hits filed as inhibitors. P51450. AID 2551. Drosophila S2 Gal4-RORgamma UAS-luciferase reporter, 20 h. actives 5.4% (n = 310,000); also: % is scaled to controls: 0 for no effect and ±100 for the full control effect; nearly all actives have a fitted effect of over 60% in size
Target sequence (P51450 whole entry, looked up, the tested form may be a part): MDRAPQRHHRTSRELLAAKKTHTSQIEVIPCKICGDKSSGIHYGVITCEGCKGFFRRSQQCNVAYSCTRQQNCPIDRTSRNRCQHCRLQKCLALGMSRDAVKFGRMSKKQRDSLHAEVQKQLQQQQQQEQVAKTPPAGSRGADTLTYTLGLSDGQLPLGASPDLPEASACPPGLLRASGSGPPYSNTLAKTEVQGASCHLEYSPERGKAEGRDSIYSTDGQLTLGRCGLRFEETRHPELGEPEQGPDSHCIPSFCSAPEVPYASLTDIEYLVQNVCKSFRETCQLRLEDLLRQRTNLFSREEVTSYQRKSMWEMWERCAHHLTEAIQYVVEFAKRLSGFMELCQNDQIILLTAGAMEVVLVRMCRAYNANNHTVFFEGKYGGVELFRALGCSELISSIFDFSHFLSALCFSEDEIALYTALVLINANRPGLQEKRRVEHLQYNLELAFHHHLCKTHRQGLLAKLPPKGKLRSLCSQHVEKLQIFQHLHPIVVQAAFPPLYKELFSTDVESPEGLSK
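Drosophila Schneider cells stably carrying a metallothionein-driven Gal4 DBD–ROR gamma fusion and a UAS-Photinus luciferase reporter were exposed to compound for 1 hr, then induced with copper sulfate (700 uM final) for 20 hr at ambient temperature before luminescence reading.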
Gal4-VP16 FLuc: inhibits Gal4-VP16 luciferase reporter, ROR gamma counter-screen; Drosophila S2 Gal4-VP16 UAS-luciferase, luminescence, 20 h; Potency, µM (titrated, usually from 53.6 µM), for inactives: top-dose activity, negative = inhibition, usual class: inhibitors; actives 3.5% (n = 310,000); AID 2546;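 also: Gal4-VP16 expression switched on by copper sulfate through the metallothionein promoter; % is scaled to controls: 0 for no effect and ±100 for the full control effect; nearly all actives have a fitted effect of over 50% in size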
Sfp PPTase inh: blocks B. subtilis Sfp PPTase activity; Q9F4F7; Biochemical Sfp PPTase activity, qHTS; Potency, µM, for the others: largest response in the series, negative = inhibition, most hits filed as inhibitors; actives 3.5% (n = 310,000); AID 1490;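 also: the enzyme is Sfp with the accession as filed and its product quenches rhodamine fluorescence; 0% = enzyme reaction without inhibitor and -100% = no enzyme wells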
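Reaction rates are the 30-min fluorescence difference (ex 525, em 598 nm) in wells containing 15 nM Sfp, 5 uM rhodamine-CoA and 12.5 uM BHQ-2-YbbR at pH 7.6 with 10 mM MgCl2.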
ClpP mod: qHTS Assay for Activators of ClpP | ATP-dependent Clp protease proteolytic subunit (Bacillus subtilis (strain 168)), P80244 | purified B. subtilis ClpP, FRET peptide cleavage, 20 min | Potency, µM (titrated, usually from 57.5 µM), inactives show at the highest dose activity change, negative = active | actives 1.9% (n = 340,000) | AID 651965, 2013; active = well fitted falling curve with a large enough effect; inconclusive = small, poorly fitted or top-dose-only effect; inactive = no such curve, though single readings can be large or run the other way; also: the source files actives as falling curves though it sought activators and does not explain the sign; nearly all actives have a fitted effect of over 65% in size
Target sequence (P80244 whole entry, looked up): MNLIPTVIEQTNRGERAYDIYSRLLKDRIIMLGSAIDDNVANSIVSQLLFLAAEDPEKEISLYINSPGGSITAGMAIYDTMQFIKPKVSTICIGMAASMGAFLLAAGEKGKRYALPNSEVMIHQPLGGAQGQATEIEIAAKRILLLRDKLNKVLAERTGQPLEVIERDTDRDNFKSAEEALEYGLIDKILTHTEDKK
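Buffer: 100 mM Tris/HCl pH8, 100 mM KCl, 0.05% low protease BSA, 2.5% glycerol, 0.01% Tween-20. ClpP 10 microg/mL final; 20 min RT; delta FRET normalized to ADEP and DMSO controls.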
* hit, by the source's call; ? = inconclusive; nt = not tested or not shown; [ ] = dose if it differs, or a comment. Unless noted, calls follow the shape of the dose curve; as a rule, active = well fitted curve in the direction sought with a large enough effect; inconclusive = small, poorly fitted or top-dose-only effect, or another doubt; inactive = no such curve, though single readings can be large; an effect the other way counts as inactive or inconclusive. Potency is read from the fitted curve at half-maximal effect.

SMILES	PINK1 modulator	Epigenetic derep	RORgamma inh	Gal4-VP16 FLuc	Sfp PPTase inh	ClpP mod
COc1cc(SC)ccc1C(=O)Nc1ccccc1	-6.5%[38.3 µM]	-3.6%	-8.4%	-8.7%	?	-3.1%
O=C(c1ccc(-c2ccccc2Cl)o1)N1CCC1	-1.3%	nt	nt	nt	nt	nt
Cc1nn2c(=O)cc(COC(=O)Cc3ccccc3)nc2s1	0.8%	0.0%	nt	nt	nt	0.2%
N#Cc1nc(N2CCCCC2)nc(N2CCCCC2)n1	0.5%	nt	nt	nt	nt	-3.5%
NC(Cc1ccccc1)C(O)c1ccco1 (stereo not drawn)	nt	nt	-7.8%	0.0%	8.5%	nt
CCCCCOc1ccc(/C=C/C(=O)Nc2sc(C(C)=O)c(C)c2C(=O)OCC)cc1OC	-1.3%	-0.8%	nt	nt	nt	-17.2%
O=C(O)c1cc(-c2ccc(/C=N/NC(=S)Nc3ccccc3)o2)ccc1Cl	-0.2%	-0.3%	11.2µM*	2.0%[10 µM]	39.8µM*	nt
COc1cc(C2Nc3ccccc3C(=O)N2c2ccc(Cl)cc2)c(Cl)cc1OCC(=O)O (stereo not drawn)	-0.8%	-7.9%	8.8%	13.0%	13.4%	28.2µM*
O=C1CCCc2[nH]c(=O)c(C(=O)NCc3ccccc3)cc21	1.5%	nt	nt	nt	nt	-24.7%
CC(=O)c1ccccc1-c1ccc2c(c1)CC(CNC(=O)c1cc(C)on1)O2 (stereo not drawn)	-0.4%	nt	nt	nt	nt	nt
Clc1ccc2c(N/N=C/c3ccc(Br)cc3)ccnc2c1	-0.3%	-0.8%	6.31µM*	7.08µM*	?	0.1%
O=C(Nc1ccc(Cl)cc1)Nc1nnc(SCc2ccc(Cl)cc2)s1	3.1%	1.1%	22.9%	-0.9%	1.8%	0.2%
O=C(NC(=S)Nc1ccc2ncccc2c1)c1ccccc1	7.9%	-1.6%	?	-21.5%	50.1µM*	0.3%
CCOc1ccc(/C=N/Nc2ccccc2)cc1	1.4%	nt	25.2%	-10.3%	-5.4%	4.2%
CCOC(=O)c1cccc(NC(=O)c2cc(CN3CCOCC3)on2)c1	0.1%	1.1%	nt	nt	nt	0.2%
Cc1ccc(Cl)cc1NS(=O)(=O)c1ccccc1	4.1%	nt	nt	nt	nt	nt
CCN(C(=O)Cn1nnc2sc(-c3ccccc3)cc2c1=O)c1cccc(C)c1	-0.1%	-1.6%	nt	nt	nt	-18.4%
CCCCN(C)CCCNC(=O)Cn1ncc2c3ccccc3n(Cc3cccc(Cl)c3)c2c1=O	1.0%	3.8%	nt	nt	nt	-29.8%
O=C(O)C1CSC(CCc2ccccc2)N1 (stereo not drawn)	-1.2%	-1.6%	-1.8%	0.2%	79.4µM*	-0.7%
CCCCOc1ccc(C(=O)NCCS(=O)(=O)N2CCN(c3ccccc3OC)CC2)cc1	-1.3%	-1.7%	nt	nt	nt	-0.6%
CCOc1cc(C2Nc3ccccc3C(=O)N2c2ccccc2)c(Br)cc1OCC(=O)O (stereo not drawn)	0.5%	3.3%	-1.5%	-1.2%	1.1%	?
c1coc(CNc2nc3nonc3nc2NCc2ccco2)c1	-1.9%	-0.9%	0.0%	12.6µM*	22.4µM*	-8.5%
COc1cc(OC)cc(-c2nc3cc(C)ccc3o2)c1	16.9%	-1.1%	0.0%	-11.4%	19.4%	25.1µM*
Cc1ccc(C(=O)C=CNNC(=O)c2ccccc2)cc1	2.7%	nt	12.6µM*	7.08µM*	5.3%	-1.0%
O=C1CC(N2CCC(Cc3ccccc3)CC2)C(=O)N1CCc1ccccc1 (stereo not drawn)	-4.9%[38.3 µM]	?	?	-21.5%	56.2µM*	-1.8%
SMILES	PINK1 modulator	Epigenetic derep	RORgamma inh	Gal4-VP16 FLuc	Sfp PPTase inh	ClpP mod
CCCc1ccc(/C=C2\C(=O)c3ccccc3C(O)=C2C(=O)OCC)cc1	nt	?	11.2µM*	?	2.82µM*	nt
Cc1cc(C)n(CC(=O)n2nc(C)cc2C)n1	-0.6%	-0.8%	0.316µM*	5.0%	15.5%	0.0%
COc1ccc(-c2ccc(C(=S)N3CCN(C(C)=O)CC3)o2)cc1	-2.5%[38.3 µM]	-1.2%	5.3%	-6.3%	12.6µM*	4.2%
CC(=O)N(C)c1ccc(N=NC2C(=O)N(C(N)=S)N=C2C)cc1 (stereo not drawn)	3.3%	nt	1µM*	2µM*	-58.4%	3.7%
CC(C)NC(=S)NN=C1c2ccccc2-c2ccccc21	4.9%	-2.7%	7.94µM*	?	20.6%	nt
CN(C)c1oc(-c2ccccc2Cl)nc1C#N	-2.6%	2.3%	-12.1%	4.1%	15.5%	14.1µM*
CCOC(=O)CN(Cc1ccccc1)C(C(=O)NC1CCCCC1)c1ccc(C)cc1 (stereo not drawn)	1.3%	-1.7%	nt	nt	nt	-0.4%
CCN(CC)Cc1c(O)ccc2c(=O)c(-c3ccc4c(c3)OCCO4)coc12	-1.2%	-2.2%	23.3%	3.9%[0.365 µM]	-3.6%	28.2µM*
c1csc(CNc2nc(CN3CCCC(c4nc5ccccc5o4)C3)nc3ccccc23)c1 (stereo not drawn)	-0.9%	nt	nt	nt	nt	nt
Cc1ccc(C)c(NNC(N)=S)c1	1.7%	-3.5%	?	17.8µM*	50.1µM*	nt
CCOCCc1nnc(NC(=O)C(=O)c2cc(C)n(-c3cccc(Cl)c3)c2C)s1	-1.4%	1.1%	nt	nt	nt	-0.1%
COc1cc(NC(=S)N2CCCCC2C)cc(OC)c1OC (stereo not drawn)	3.0%	-0.9%[10.1 µM]	3.6%	8.2%[10 µM]	44.7µM*	nt
CCCCN(Cc1cc2ccccc2[nH]c1=O)C(=O)c1cccc(Cl)c1	-1.7%	0.8%	nt	nt	nt	?
O=C(CSc1ccc(Cl)cc1)c1ccco1	-1.7%[38.3 µM]	0.8%	23.4%	?	44.7µM*	-1.0%
COc1ccccc1OCCn1cc(/C=N/NC(=O)c2ccncc2)c2ccccc21	1.5%	0.0%	6.31µM*	?	14.1%	1.2%
Cc1cc(-c2ccccc2)c(C#N)c(N)n1	10.1%	-0.7%	-11.8%	18.6%	2.0%	31.6µM*
O=C(Cn1c(-c2cccs2)cc2cc(Cl)ccc21)N1CCN(c2ccccc2F)CC1	-1.8%	-0.4%	nt	nt	nt	12.6µM*
CCN(CC)CCNC(=O)c1ccc(NC(=O)c2ccc(Cl)c(S(=O)(=O)N3CCCCCC3)c2)cc1	-2.8%	2.1%	?	?	50.1µM*	nt
CC/C=C\C/C=C\C/C=C\C/C=C\C/C=C\C/C=C\CCC(N)=O	nt	-0.3%	-0.7%	-2.4%	-19.1%	nt
COC(=O)c1cn(-c2ccccc2)nc1-c1ccc(OC)c(OC)c1	-1.4%	nt	10.8%	-9.7%	-8.5%	-4.8%

Compound activity deposited in PubChem BioAssay by National Center for Advancing Translational Sciences (NCATS).
